Measurements as given in PubChem BioAssay (Tox21).
Where “and” joins values, the source holds several entries; their conditions need not be identical. Identical values can stand only once. Results filed as inconclusive are left out. A call without a number means that no potency is given here. Calls of active or inactive are those of the source. Unless noted, calls follow the shape of the dose curve; as a rule, active = well fitted curve in the direction sought with a large enough effect in the repeat runs; inconclusive = weak or mixed curves; inactive = no such curve, though single readings can be large; an effect the other way counts as inactive or inconclusive.

Key:
[1] = qHTS assay to identify small molecule HDAC inhibitors (AID 1259364); also: top concentration of the series differs between compounds; nearly all actives have a fitted effect of over 45% in size
Procedure, shortened: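 Luminescence from a cell-permeant luminogenic class I/II HDAC substrate reports endogenous deacetylase activity in intact HCT-116 cells treated with compounds for 2 h.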

[2] = qHTS assay to identify small molecule HDAC inhibitors - cell viability counter screen (AID 1259365); also: series mostly up to about 92 µM; nearly all actives have a fitted effect of over 50% in size
Procedure, shortened: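 HCT-116 wild-type, overnight attachment; 2hr drug exposure, 37C; CellTiter-Glo luminescent ATP readout after 30min RT.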

[3] = qHTS assay to identify small molecule agonists of the sonic hedgehog signaling (Shh) pathway - cell viability counter screen (AID 1259366); also: nearly all actives have a fitted effect of over 50% in size
Procedure, shortened: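 Compounds in DMSO were pin-transferred onto 3T3 Gli1-Luc cells that had settled 4hr; plates then stood 24hr at 37C and 5% CO2. One hour before the end, CellTiter-Fluor was added and fluorescence recorded.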

[4] = qHTS assay to identify small molecule antagonists of the sonic hedgehog signaling (Shh) pathway - cell viability counter screen (AID 1259367); also: nearly all actives have a fitted effect of over 55% in size
Procedure, shortened: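 Cells: 3T3 Gli1-Luc, 2,000/well, 4 hr pre-incubation. Compounds in DMSO, then conditioned medium. Incubation 24 hr, 37C, 5% CO2. CellTiter-Fluor at 23 hr, 1 hr, fluorescence.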

[5] = qHTS assay to identify small molecule agonists of the sonic hedgehog signaling (Shh) pathway (AID 1259368; calls by dose curve;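 also: NIH/3T3-derived 3T3Gli1-Luc cells carrying a stable Gli1-driven firefly luciferase reporter; series mostly up to about 92 µM; nearly all actives have a fitted effect of over 15% in size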)
Procedure, shortened: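 3T3Gli1-Luc (NIH/3T3 clone, stable Gli1-Luc); 4 hr pre-incubation, then cpd in DMSO 24 hr, 37 C/5% CO2; luciferase reagent 30 min RT; luminescence.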

[6] = qHTS assay to identify small molecule antagonists of the sonic hedgehog signaling (Shh) pathway (AID 1259369; calls by dose curve; also: nearly all actives have a fitted effect of over 45% in size; also: potency is read from the fitted curve at half-maximal effect)
Procedure, shortened: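 3T3Gli1-Luc, conditioned-medium-stimulated, 24hr cpd, 37C/5% CO2; Gli1-driven firefly Luc luminescence after 30min RT with luciferase reagent. Cells plated 4hr before cpd.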

[7] = qHTS assay to identify small molecule agonists of the androgen receptor (AR) signaling pathway in the presence of an antagonist - cell viability counter screen (AID 1259379); also: nearly all actives have a fitted effect of over 25% in size; also: potency is read from the fitted curve at half-maximal effect
Procedure, shortened: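 Cells: MDA-kb2 (MMTV-luc, AR and GR elements), 3,000/well, 5 hr settle. Added: nilutamide 3.0uM final, then compounds (15 conc.). Incubation: 16 hr, 37C, no CO2. Read-out: CellTiter-Fluor, 1 hr, fluorescence.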

[8] = qHTS assay to identify small molecule agonists of the estrogen receptor beta (ER-beta) signaling pathway - cell viability counter screen (AID 1259380); also: nearly all actives have a fitted effect of over 30% in size
Procedure, shortened: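 HEK293T ER-beta-UAS-bla; 2% CS-FBS; 6 hr pre-plate, 16 hr cpd at 37C/5% CO2; LiveBLAzer read first, then CellTiter-Glo 30 min RT, luminescence.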

[9] = qHTS assay to identify small molecule antagonists of the estrogen receptor beta (ER-beta) signaling pathway - cell viability counter screen (AID 1259382);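 also: HEK293T cells carrying ER-beta-UAS-bla reporter stimulated with estradiol; series mostly up to about 92 µM; nearly all actives have a fitted effect of over 55% in size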
Procedure, shortened: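 Cells: ER-beta-UAS-bla HEK293T, 2,000/well, 2% CS-FBS, 6 hr settle. Cpd + E2 (1nM final), 16 hr, 37C/5% CO2. Bla FRET substrate 2 hr RT, then CellTiter-Glo 30 min RT, luminescence.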

[10] = qHTS assay to identify small molecule agonists of the estrogen receptor alpha (ER-alpha) signaling pathway in the presence of an antagonist - cell viability counter screen (AID 1259386);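 also: series mostly up to about 92 µM; cells exposed to compounds for 22 h at 37 °C before the viability read; nearly all actives have a fitted effect of over 30% in size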
Procedure, shortened: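 VM7Luc4E2, stripped-serum pre-culture 5 d; 24hr plating; +ICI-182,780 10.0nM final; cpds 15 conc, 22hr, 37C/5% CO2; CellTiter-Fluor added at 21hr, fluorescence 1hr later.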

[11] = biological target: Progesterone receptor (Homo sapiens) (UniProt P06401); test: qHTS assay to identify small molecule agonists of the progesterone receptor (PR) signaling pathway (AID 1346784; calls by dose curve; also: nearly all actives have a fitted effect of over 30% in size)
Sequence of Progesterone receptor (Homo sapiens) (P06401 whole entry, looked up): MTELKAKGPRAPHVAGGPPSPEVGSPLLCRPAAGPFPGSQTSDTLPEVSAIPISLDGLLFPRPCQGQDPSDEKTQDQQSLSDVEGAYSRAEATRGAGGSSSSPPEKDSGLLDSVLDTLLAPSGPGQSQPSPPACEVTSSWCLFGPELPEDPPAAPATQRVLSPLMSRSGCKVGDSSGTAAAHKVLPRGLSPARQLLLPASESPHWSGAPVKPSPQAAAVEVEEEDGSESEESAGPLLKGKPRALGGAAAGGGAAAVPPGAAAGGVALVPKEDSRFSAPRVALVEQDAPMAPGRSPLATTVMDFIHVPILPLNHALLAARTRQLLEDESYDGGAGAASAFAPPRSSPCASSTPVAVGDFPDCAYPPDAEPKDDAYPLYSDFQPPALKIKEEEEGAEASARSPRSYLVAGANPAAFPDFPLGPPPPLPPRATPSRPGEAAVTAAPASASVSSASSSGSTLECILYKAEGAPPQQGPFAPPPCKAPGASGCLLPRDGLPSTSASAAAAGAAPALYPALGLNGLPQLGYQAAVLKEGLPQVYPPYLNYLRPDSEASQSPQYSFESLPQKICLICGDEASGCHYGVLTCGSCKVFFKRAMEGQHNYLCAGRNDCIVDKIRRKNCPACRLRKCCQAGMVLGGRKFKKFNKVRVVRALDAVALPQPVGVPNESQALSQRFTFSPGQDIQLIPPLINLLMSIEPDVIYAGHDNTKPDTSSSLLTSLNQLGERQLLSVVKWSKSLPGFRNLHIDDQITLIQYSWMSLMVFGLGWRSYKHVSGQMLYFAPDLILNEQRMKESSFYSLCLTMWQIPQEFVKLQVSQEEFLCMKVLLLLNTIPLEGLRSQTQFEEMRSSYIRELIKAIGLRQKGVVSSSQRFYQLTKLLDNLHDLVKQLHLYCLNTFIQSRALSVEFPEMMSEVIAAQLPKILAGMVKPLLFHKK
Procedure, shortened: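 Fluorescence from LiveBLAzer B/G FRET substrate cleavage (2 hr, RT) reported PR activation in PR-UAS-bla HEK 293T cells treated 16 hr at 37C/5% CO2 with compounds; medium contained 2% charcoal-stripped FBS.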

[12] = biological target: Progesterone receptor (Homo sapiens) (UniProt P06401); test: qHTS assay to identify small molecule antagonists of the progesterone receptor (PR) signaling pathway (AID 1346795; active = well fitted inhibition curve with a large enough effect in the signal ratio in the repeat runs, not every such curve was filed as active; the % refers to the signal ratio)
Procedure, shortened: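 Fluorescence intensity measured 2 hr after adding beta-lactamase FRET substrate to PR-UAS-bla HEK293T cells that had been co-treated 16 hr with compound and 1 nM R5020 (final concentration) in 2% charcoal-stripped FBS.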

[13] = qHTS assay to identify small molecule antagonists of the progesterone receptor (PR) signaling pathway - cell viability counter screen (AID 1346798); also: series mostly up to about 92 µM; nearly all actives have a fitted effect of over 50% in size
Procedure, shortened: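 CellTiter-Glo luminescence; PR-UAS-bla HEK293T, 3,000 cells/well; compound + R5020, 16 hr, 37C/5% CO2; 30 min RT before read.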

[14] = qHTS assay to identify small molecule agonists or antagonists of the thyroid stimulating hormone receptor (TSHR) signaling pathway - wild type cell line counter screen (AID 1259384; calls by dose curve)
Procedure, shortened: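 Counter screen in untransfected Hek293: compounds (15-point titration, triplicate) plus phosphodiesterase inhibitor Ro20-1724 added after 18 h plating; 30 min RT. Intracellular cAMP via competitive d2/cryptate immunoassay, 1 h incubation.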

[15] = biological target: Thyrotropin receptor (Homo sapiens) (UniProt P16473); test: qHTS assay to identify small molecule antagonists of the thyroid stimulating hormone receptor (TSHR) signaling pathway (AID 1259385; calls by dose curve; also: nearly all actives have a fitted effect of over 20% in size)
Sequence of Thyrotropin receptor (Homo sapiens) (P16473 whole entry, looked up): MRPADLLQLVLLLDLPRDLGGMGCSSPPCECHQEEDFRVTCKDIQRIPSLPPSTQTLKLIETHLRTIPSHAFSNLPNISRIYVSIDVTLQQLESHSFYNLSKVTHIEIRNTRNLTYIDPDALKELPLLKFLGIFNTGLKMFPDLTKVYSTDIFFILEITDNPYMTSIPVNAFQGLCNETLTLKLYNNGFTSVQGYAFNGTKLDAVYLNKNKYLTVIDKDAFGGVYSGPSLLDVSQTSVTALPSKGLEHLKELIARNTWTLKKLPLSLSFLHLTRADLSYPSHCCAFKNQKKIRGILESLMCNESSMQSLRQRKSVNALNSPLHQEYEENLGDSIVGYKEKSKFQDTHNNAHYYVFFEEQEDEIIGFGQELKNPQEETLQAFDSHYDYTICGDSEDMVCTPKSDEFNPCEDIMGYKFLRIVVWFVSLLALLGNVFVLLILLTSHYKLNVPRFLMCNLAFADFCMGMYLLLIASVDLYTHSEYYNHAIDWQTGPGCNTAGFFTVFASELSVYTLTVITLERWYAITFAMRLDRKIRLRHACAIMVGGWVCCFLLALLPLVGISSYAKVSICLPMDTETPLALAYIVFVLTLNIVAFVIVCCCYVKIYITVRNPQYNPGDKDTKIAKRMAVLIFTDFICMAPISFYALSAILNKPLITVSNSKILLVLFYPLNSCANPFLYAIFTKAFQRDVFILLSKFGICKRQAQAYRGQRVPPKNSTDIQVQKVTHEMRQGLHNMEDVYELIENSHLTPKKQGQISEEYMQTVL
Procedure, shortened: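 Antagonist mode: compound-treated TSHR-expressing HEK293 cells were stimulated with 1.5 ng/mL TSH (final) in presence of Ro20-1724 for 30 min at RT. HTRF cAMP detection after 1 h; each compound tested at 15 concentrations, triplicate.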

| Structure (SMILES) | Potency [1] | Potency [2] | Potency [3] | Potency [4] | outcome [5] | Potency [6] | Potency [7] | Potency [8] | Potency [9] | Potency [10] | Potency [11] | Potency [12] | Potency [13] | Potency [14] | Potency [15] |
| --- | --- | --- | --- | --- | --- | --- | --- | --- | --- | --- | --- | --- | --- | --- | --- |
| CNC | inactive | inactive | inactive | inactive | inactive | inactive | inactive | inactive | inactive | inactive | inactive | inactive | inactive | – | – |
| CCn1cc[n+](C)c1C | inactive | inactive | inactive | inactive | inactive | inactive | inactive | inactive | inactive | inactive | inactive | inactive | inactive | – | – |
| CCCCCCCCn1cc[n+](C)c1 | inactive | inactive | inactive | inactive | inactive | 215 nM (active) and 174 nM (active) | 4.85 µM (active) [middle of 4 runs] | – | inactive | – | inactive | inactive | inactive | inactive | inactive |
| Cc1cc(Cl)ccc1N | inactive | inactive | inactive | inactive | inactive | inactive | inactive | inactive | inactive | inactive | inactive | inactive | inactive | inactive | inactive |
| CCCC[n+]1cccc(C)c1 | inactive | inactive | inactive | inactive | inactive | inactive | inactive | inactive | inactive | inactive | inactive | inactive | inactive | – | – |
| CCC[N+]1(C)CCCCC1 | inactive | inactive | inactive | inactive | inactive | inactive | inactive | inactive | inactive | inactive | inactive | inactive | inactive | inactive | inactive |
